Measurements published in PubChem BioAssay (NCATS).
“And” between values parts separate entries of the source, which are not always exact repeats. Equal values may be shown once. Results filed as inconclusive are left out. The source made the active and inactive calls. Unless noted, the call rests on the fitted dose curve.

Legend:
[1] = target: Glucocorticoid receptor (Homo sapiens) (UniProt P04150); test: qHTS assay for small molecule agonists of glucocorticoid receptor signaling (AID 588532; active means well fitted curve in the direction sought with a large enough effect in the signal ratio, with a control signal flat; the % refers to the signal ratio;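 further: 100% = dexamethasone at 0.1 µM and 0% = DMSO only wells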); conditions: HeLa MMTV-bla, beta-lactamase ratio, agonist, 18 h; activation: stronger effect = higher value, percent of dexamethasone control, DMSO zero
How it was run: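 Stimulation of a glucocorticoid response element-driven beta-lactamase gene was measured in HeLa cells. Responses were scaled between DMSO basal and 0.1 uM dexamethasone, then fitted for half-maximal stimulation.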

[2] = target: Glucocorticoid receptor (Homo sapiens) (UniProt P04150); test: qHTS assay for small molecule antagonists of glucocorticoid receptor signaling (AID 588533; active means well fitted inhibition curve with a large enough effect in the signal ratio, with a control signal flat, not every such curve was filed as active; the % refers to the signal ratio;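 further: cells stimulated with 2 nM dexamethasone as agonist; on the % scale 0 is the no-effect control and ±100 the full control effect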)
How it was run: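 Antagonist-mode qHTS: compound titrations added to GRE-bla HeLa cells, then dexamethasone 2 nM final; 18 h, 37 C. CCF4 FRET fluorescence normalized to dexamethasone and DMSO; IC50 from Hill fit.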

[3] = target: Peroxisome proliferator-activated receptor delta (Homo sapiens) (UniProt Q03181); test: qHTS assay for small molecule agonists of peroxisome proliferator-activated receptor delta signaling (AID 588534);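 further: 0% = DMSO basal wells and 100% = positive control agonist at 10 µM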
How it was run: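 Cells carrying a PPAR-delta beta-lactamase reporter were treated with compounds for 18 h at 37 °C in agonist mode. CCF4 fluorescence was read after 2 h; EC50 and efficacy from Hill fits.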

[4] = target: Peroxisome proliferator-activated receptor gamma (Homo sapiens) (UniProt P37231); test: qHTS assay for small molecule agonists of peroxisome proliferator-activated receptor gamma signaling (AID 588536; active means well fitted curve in the direction sought with a large enough effect in the signal ratio, with a control signal flat, not every such curve was filed as active; the % refers to the signal ratio;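 further: 0% = DMSO basal wells and 100% = rosiglitazone at 2 µM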)
How it was run: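 Ratiometric blue/green fluorescence (405 nm excitation; 460 and 530 nm emission) from CCF4-loaded HEK293 reporter cells serves as signal. Exposure to test compounds lasts 16 h at 37 C in medium containing 1% charcoal/dextran-treated serum.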

[5] = qHTS assay for small molecule agonists of retinoid X receptor alpha signaling (AID 588544); conditions: HEK293T RXRa-UAS-bla, beta-lactamase reporter, 18 h; 530 nm emission;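 on activation: 0% = DMSO basal wells and 100% = reference agonist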
[6] = target: Retinoic acid receptor RXR-alpha (Homo sapiens) (UniProt P19793); test: as above
[7] = target: Thyroid hormone receptor beta (Homo sapiens) (UniProt P10828); test: qHTS assay for small molecule agonists of thyroid hormone receptor beta signaling (AID 588545)
How it was run: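 Agonist activity was read as beta-lactamase CCF4 fluorescence (405 ex, 460/530 em), scaled between DMSO (0%) and 10 nM T3 (100%), then Hill-fitted for EC50 and efficacy. HEK 293 TR-UAS-bla cells in 2% charcoal/dextran FBS medium were exposed 18 h at 37 C.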

[8] = qHTS assay for small molecule antagonists of retinoid X receptor alpha signaling (AID 588546; active means well fitted inhibition curve with a large enough effect in the signal ratio, with a control signal flat, not every such curve was filed as active; the % refers to the signal ratio;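 further: cells stimulated with 9-cis-retinoic acid as agonist; on the % scale 0 is the no-effect control and ±100 the full control effect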); conditions: HEK293T RXRa-UAS-bla, beta-lactamase ratio, antagonist mode; measured here: W530 green channel, cytotoxicity proxy
How it was run: (§1)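 Beta-lactamase reporter inhibition, read as CCF4 fluorescence ratio (ex 405, em 460/530 nm) after 2 h at RT. HEK293T UAS-bla cells, 2500/well, were stimulated with 9-cis-RA at 500 or 100 nM final alongside test compound for 18 h at 37 C.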

[9] = target: Retinoic acid receptor RXR-alpha (Homo sapiens) (UniProt P19793); test: as above; conditions: HEK293T RXRa-UAS-bla, beta-lactamase ratio, antagonist mode
How it was run: as §1

[10] = target: Thyroid hormone receptor beta (Homo sapiens) (UniProt P10828); test: qHTS assay for small molecule antagonists of thyroid hormone receptor beta signaling (AID 588547; active means well fitted inhibition curve with a large enough effect in the signal ratio, with a control signal flat, not every such curve was filed as active; the % refers to the signal ratio;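 further: cells stimulated with 0.4 nM T3 agonist during compound exposure; series mostly up to about 77 µM; on the % scale 0 is the no-effect control and ±100 the full control effect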); conditions: TR-UAS-bla HEK293, beta-lactamase ratio, antagonist mode, 18 h
How it was run: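 TR-UAS-bla GripTite HEK293 cells in 2% charcoal/dextran FBS medium were preincubated 4 h at 37 C, given compound (0.59 nM to 92 uM) plus 0.4 nM T3 (final) for 18 h, then CCF4 for 2 h at RT; Hill fit gave IC50.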

[11] = qHTS assay for small molecule activators of the p53 signaling pathway (AID 651743; active means well fitted activation curve with a large enough effect in the signal ratio, not every such curve was filed as active; the % refers to the signal ratio; further: series mostly up to about 92 µM; % of control where 0% means no effect); conditions: HCT-116 p53RE-bla, beta-lactamase FRET ratio, 16 h; activation: stronger effect = higher value
How it was run: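 Cell-based beta-lactamase reporter (p53 response elements, HCT-116 background). After a 5-hour preincubation, cells received compound for 16 hours at 37 C; substrate development ran 2 hours at room temperature.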

[12] = qHTS assay for environmental chemicals that activate the Aryl hydrocarbon Receptor (AhR) signaling pathway (AID 651777; active means well fitted curve in the direction sought with a large enough effect; an effect the other way counts as inactive or inconclusive; further: % of control where 0% means no effect; nearly all actives have a fitted effect of over 15% in size); conditions: 1A2-DRE human hepatoma cells, luciferase, 24 h; activation: stronger effect = higher value
How it was run: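 Human hepatoma 1A2-DRE cells stably carrying a DRE/CYP1A2 promoter–luciferase reporter, 1,200 cells/well, exposed to compound 24 hr at 37 C. Luciferase read by One-Glo luminescence after 30 min at room temperature; increased signal marks AhR activation.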

[13] = target: Peroxisome proliferator-activated receptor alpha (Homo sapiens) (UniProt Q07869); test: qHTS assay for small molecule agonists of the peroxisome proliferator-activated receptor alpha (PPARalpha) signaling pathway (AID 651778; active means well fitted curve in the direction sought with a large enough effect; an effect the other way counts as inactive or inconclusive; further: % of control where 0% means no effect); conditions: PathHunter PPARalpha complementation, chemiluminescence, 6 h; max response: stronger effect = higher value
How it was run: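 Cells plated at 2,000/well and held overnight at 37 C, 5% CO2, then compound added by pin tool for 6 hr; after PathHunter detection reagent and 60 min at room temperature, chemiluminescence from enzyme complementation was read.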

[14] = qHTS assay for small molecule agonists of the antioxidant response element (ARE) signaling pathway measured by Nrf2-dependant transcriptional activity (AID 720636; active means well fitted curve in the direction sought with a large enough effect in the repeat runs; an effect the other way counts as inactive or inconclusive; further: % of control where 0% means no effect)
How it was run: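 ARE-luc HepG2 cells carrying an Nrf2-responsive luciferase reporter, in medium with 1% dialyzed FBS, exposed to compound for 16 hr at 37 C, 5% CO2. Luminescence read 30 min after ONE-Glo addition.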

[15] = qHTS assay for small molecule agonists of the antioxidant response element (ARE) signaling pathway measured by Nrf2-dependant transcriptional activity - cell viability counter screen (AID 720653; active means well fitted curve in the direction sought with a large enough effect in the repeat runs; an effect the other way counts as inactive or inconclusive; further: on the % scale 0 is the no-effect control and ±100 the full control effect); conditions: ARE-bla HepG2 viability, CellTiter-Glo ATP luminescence, 16 h; max response: stronger effect = lower value
How it was run: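 ARE-bla HepG2 cells (2,000/well) rested 5 hrs at 37C/5% CO2, then exposed to compounds in DMSO for 16 hrs. Viability was read in the same wells as intracellular ATP by luminescence, 30 min at room temperature after reagent addition.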

[16] = qHTS assay for cell viability of the p53RE-bla HCT-116 cell line (AID 743292; active means well fitted curve in the direction sought with a large enough effect; an effect the other way counts as inactive or inconclusive; further: on the % scale 0 is the no-effect control and ±100 the full control effect; nearly all actives have a fitted effect of over 55% in size)
How it was run: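 CellSensor p53RE-bla HCT-116 cells (4,000/well) pre-incubated 5 h at 37 C, then exposed to compounds in DMSO for 16 h at 37 C. Viability read as ATP content by CellTiter-Glo luminescence after 30 min at room temperature.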

[17] = target: Nuclear receptor subfamily 1 group I member 2 (Rattus norvegicus) (UniProt Q9R1A7); test: qHTS assay for small molecule activators of the rat pregnane X receptor (rPXR) signaling pathway (AID 651751; call rule not given here; further: 0% is about no effect); conditions: rPXR reporter cells, luciferase (One-Glo), 24 h
[18] = target: Vitamin D3 receptor (Homo sapiens) (UniProt P11473); test: qHTS assay for small molecule agonists of vitamin D receptor signaling (AID 588543);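 further: 0% = DMSO basal and 100% = reference agonist control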
How it was run: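 Agonist-mode beta-lactamase reporter: HEK293T VDR-UAS-bla cells in charcoal-stripped 2% FBS, compound series 16 h 37 C, CCF4 2 h RT. EC50 from Hill fit, scaled against DMSO and 50 nM calcitriol control.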

[19] = qHTS assay for cell viability of HEK293 cells (AID 743288; active means well fitted curve in the direction sought with a large enough effect; an effect the other way counts as inactive or inconclusive; further: on the % scale 0 is the no-effect control and ±100 the full control effect; nearly all actives have a fitted effect of over 50% in size); conditions: ATP luminescence (CellTiter-Glo), 18 h; max response: stronger effect = lower value
How it was run: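 Total intracellular ATP, measured with a luciferase-coupled reagent, indicates the number of viable HEK293 cells. Exposure to test chemicals lasts 18 h at 37 C in 1,536-well format at 2,000 cells/well.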

[20] = target: Estrogen receptor (Homo sapiens) (UniProt P03372); test: qHTS assay for small molecule agonists of estrogen receptor alpha signaling (AID 588514);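 further: 0% = vehicle only and 100% = reference agonist; nearly all actives have a fitted effect of over 70% in size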
How it was run: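 ER-alpha-UAS-bla GripTite HEK293 cells, 5000/well in 2% charcoal/dextran-stripped FBS medium, treated with compound titrations 18 h at 37 C. CCF4 beta-lactamase read by fluorescence after 2 h RT; normalised to 20 nM 17-beta-estradiol (100%) and DMSO (0%), Hill fit for EC50 and efficacy.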

Chain of Peroxisome proliferator-activated receptor gamma (Homo sapiens) (P37231 whole entry, looked up): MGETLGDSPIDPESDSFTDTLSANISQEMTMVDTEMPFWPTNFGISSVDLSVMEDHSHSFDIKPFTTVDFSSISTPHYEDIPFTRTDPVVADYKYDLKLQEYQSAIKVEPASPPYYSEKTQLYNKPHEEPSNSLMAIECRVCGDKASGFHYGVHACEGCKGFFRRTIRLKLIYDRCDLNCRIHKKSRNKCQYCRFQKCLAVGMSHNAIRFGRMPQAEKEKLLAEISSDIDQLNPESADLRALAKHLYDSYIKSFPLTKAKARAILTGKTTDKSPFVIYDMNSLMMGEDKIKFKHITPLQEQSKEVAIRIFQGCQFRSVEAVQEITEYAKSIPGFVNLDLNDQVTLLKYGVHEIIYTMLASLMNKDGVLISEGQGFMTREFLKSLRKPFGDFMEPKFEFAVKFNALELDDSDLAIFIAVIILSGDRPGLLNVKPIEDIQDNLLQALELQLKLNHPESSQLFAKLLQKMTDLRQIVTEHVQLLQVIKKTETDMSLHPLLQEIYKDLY
Chain of Vitamin D3 receptor (Homo sapiens) (P11473 whole entry, looked up): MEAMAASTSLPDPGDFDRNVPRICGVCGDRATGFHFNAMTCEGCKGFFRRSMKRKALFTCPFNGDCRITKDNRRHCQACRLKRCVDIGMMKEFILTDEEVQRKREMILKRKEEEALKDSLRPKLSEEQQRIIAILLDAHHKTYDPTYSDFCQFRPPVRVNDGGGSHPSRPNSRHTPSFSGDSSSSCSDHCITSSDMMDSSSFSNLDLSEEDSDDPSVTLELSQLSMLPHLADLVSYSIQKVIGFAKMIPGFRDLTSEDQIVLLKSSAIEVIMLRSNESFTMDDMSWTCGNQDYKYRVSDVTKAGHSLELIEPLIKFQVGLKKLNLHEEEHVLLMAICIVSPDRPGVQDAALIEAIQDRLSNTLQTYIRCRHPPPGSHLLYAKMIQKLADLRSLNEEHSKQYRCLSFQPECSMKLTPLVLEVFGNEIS
Chain of Thyroid hormone receptor beta (Homo sapiens) (P10828 whole entry, looked up): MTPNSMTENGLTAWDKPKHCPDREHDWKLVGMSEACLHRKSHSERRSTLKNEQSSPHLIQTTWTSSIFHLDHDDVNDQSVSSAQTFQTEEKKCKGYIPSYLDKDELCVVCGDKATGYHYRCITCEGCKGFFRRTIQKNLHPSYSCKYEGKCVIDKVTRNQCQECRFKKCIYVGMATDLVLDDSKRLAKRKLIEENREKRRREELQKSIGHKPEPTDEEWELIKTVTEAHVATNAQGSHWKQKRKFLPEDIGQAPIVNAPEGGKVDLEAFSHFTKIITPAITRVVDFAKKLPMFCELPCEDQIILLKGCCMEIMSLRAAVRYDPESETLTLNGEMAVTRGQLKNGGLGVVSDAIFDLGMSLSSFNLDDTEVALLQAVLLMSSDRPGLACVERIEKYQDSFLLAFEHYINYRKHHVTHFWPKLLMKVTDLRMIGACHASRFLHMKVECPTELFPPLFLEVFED
Chain of Peroxisome proliferator-activated receptor alpha (Homo sapiens) (Q07869 whole entry, looked up): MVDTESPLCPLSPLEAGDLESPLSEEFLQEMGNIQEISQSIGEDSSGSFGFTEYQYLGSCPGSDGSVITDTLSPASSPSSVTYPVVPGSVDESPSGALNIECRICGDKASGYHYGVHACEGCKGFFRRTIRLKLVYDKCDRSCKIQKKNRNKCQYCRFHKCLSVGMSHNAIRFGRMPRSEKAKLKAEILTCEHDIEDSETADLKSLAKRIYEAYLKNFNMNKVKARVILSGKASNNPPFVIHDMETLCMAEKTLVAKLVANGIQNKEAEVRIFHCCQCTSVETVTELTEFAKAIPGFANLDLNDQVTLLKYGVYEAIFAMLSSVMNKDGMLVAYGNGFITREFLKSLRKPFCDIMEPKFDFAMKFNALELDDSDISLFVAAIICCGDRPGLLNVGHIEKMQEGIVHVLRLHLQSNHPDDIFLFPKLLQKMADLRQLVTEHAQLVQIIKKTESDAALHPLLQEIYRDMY
Chain of Nuclear receptor subfamily 1 group I member 2 (Rattus norvegicus) (Q9R1A7 whole entry, looked up): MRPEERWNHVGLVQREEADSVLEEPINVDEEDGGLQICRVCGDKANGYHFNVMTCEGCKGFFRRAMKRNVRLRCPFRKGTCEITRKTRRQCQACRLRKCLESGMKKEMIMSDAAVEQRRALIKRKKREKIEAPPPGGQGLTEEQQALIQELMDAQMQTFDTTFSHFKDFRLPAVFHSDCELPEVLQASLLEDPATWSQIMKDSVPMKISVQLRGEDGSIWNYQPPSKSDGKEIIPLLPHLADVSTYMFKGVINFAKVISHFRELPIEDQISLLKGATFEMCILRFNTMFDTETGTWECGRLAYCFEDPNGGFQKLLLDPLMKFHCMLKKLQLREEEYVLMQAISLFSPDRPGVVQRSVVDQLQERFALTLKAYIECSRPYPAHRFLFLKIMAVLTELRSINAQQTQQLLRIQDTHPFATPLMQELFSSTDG
Chain of Retinoic acid receptor RXR-alpha (Homo sapiens) (P19793 whole entry, looked up): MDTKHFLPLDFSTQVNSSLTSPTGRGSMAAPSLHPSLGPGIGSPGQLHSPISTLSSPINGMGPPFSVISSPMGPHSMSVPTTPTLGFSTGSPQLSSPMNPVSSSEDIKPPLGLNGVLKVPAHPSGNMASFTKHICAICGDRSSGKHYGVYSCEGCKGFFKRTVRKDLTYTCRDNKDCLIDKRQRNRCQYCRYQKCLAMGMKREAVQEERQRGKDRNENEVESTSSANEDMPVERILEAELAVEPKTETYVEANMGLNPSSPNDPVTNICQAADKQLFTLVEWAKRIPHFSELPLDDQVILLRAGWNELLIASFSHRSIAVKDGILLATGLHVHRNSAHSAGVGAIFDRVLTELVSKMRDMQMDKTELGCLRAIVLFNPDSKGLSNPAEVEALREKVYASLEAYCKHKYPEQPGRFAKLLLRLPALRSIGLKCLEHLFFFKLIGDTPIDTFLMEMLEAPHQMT
Chain of Peroxisome proliferator-activated receptor delta (Homo sapiens) (Q03181 whole entry, looked up): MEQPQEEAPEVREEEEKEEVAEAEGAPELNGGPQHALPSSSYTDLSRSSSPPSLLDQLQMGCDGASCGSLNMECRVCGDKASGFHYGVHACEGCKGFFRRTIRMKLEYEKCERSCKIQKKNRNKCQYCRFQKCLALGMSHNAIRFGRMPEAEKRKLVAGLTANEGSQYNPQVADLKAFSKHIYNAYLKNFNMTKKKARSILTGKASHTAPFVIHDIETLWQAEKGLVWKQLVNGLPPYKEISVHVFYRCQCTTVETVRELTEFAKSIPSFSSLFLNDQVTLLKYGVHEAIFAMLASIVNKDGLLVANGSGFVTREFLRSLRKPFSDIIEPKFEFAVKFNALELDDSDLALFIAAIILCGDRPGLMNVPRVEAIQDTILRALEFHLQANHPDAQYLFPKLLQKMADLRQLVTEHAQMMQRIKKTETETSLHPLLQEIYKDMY
Chain of Glucocorticoid receptor (Homo sapiens) (P04150 whole entry, looked up): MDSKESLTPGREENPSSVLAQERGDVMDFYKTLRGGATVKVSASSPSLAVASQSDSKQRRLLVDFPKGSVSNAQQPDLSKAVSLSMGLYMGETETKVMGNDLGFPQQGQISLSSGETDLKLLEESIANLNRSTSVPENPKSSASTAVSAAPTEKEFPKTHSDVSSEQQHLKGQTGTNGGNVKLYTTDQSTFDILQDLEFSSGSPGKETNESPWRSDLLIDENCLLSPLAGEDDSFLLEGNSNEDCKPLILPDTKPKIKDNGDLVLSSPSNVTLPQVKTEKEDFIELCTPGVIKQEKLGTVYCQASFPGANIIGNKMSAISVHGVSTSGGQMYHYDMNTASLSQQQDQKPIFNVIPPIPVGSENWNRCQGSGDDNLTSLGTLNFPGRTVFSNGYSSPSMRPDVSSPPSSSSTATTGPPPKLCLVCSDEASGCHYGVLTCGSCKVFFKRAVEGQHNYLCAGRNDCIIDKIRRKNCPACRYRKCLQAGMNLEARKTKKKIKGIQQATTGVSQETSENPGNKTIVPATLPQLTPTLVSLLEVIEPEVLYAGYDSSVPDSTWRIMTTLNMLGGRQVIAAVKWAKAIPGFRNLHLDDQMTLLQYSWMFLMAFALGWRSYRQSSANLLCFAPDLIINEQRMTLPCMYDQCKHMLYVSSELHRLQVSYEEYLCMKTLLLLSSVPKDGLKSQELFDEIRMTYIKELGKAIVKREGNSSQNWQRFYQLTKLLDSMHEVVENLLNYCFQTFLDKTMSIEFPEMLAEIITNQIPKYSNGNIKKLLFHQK
Chain of Estrogen receptor (Homo sapiens) (P03372 whole entry, looked up): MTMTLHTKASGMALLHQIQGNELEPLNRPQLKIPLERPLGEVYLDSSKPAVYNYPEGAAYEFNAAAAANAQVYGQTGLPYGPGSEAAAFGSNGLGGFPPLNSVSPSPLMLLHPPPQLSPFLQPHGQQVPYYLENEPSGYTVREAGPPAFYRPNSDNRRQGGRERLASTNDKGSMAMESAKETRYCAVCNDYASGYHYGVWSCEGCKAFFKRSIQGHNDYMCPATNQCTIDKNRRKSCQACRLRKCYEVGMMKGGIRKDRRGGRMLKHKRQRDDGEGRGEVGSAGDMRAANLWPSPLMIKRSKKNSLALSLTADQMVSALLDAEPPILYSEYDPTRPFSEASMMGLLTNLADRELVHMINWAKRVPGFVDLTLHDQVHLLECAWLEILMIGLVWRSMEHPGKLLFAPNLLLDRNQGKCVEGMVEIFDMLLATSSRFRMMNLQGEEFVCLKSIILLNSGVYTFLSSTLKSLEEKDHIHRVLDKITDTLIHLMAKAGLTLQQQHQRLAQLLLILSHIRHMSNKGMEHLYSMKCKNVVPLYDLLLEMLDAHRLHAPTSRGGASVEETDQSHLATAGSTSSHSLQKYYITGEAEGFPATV

N#CCNC(=O)c1cnccc1C(F)(F)F
-6.46%: max response [8]
inactive: activation [1] 0.151% | Potency [2] | outcome [3] | Potency [4] | Potency [6] | Potency [7] | max response [9] -7.71% | activity change % (negative = inhibition) [10] 15.2% | activation [11] -2.69% | activation [12] 1.26% | max response [13] -0.401% | Potency [14] | max response [15] -0.0757% | Potency [16] | max response [17] 3.48%
-4.19%: max response [5]

CCCC1COC(Cn2cncn2)(c2ccc(Cl)cc2Cl)O1 (centres undefined)
1.7%: max response [5]
5.44%: max response [8]
inactive: activation [1] 4.96% and -1.29% | Potency [2] | outcome [3] | Potency [4] | outcome [18] | Potency [6] | Potency [7] | max response [9] 2.1% | activity change % (negative = inhibition) [10] 12.9% and 0.314% | activation [11] -6.14% | max response [13] -0.724% and -0.169% | Potency [14] | max response [15] -18.4% and -18.3% | max response [19] -21.6% and -21.9% | Potency [16]

C[C@H]1[C@H](c2ccc(Cl)cc2)SC(=O)N1C(=O)NC1CCCCC1
inactive: activation [1] -1.81% | Potency [2] | outcome [18] | Potency [7] | activation [11] 4.32% | activation [12] 6.81% | max response [13] -4.71% | Potency [14] | max response [15] -8.81% | max response [19] -26% | Potency [16]

Cc1nn(-c2cc(NS(C)(=O)=O)c(Cl)cc2Cl)c(=O)n1C(F)F
inactive: outcome [3] | Potency [4] | outcome [18] | Potency [6] | max response [9] -28.1% | activity change % (negative = inhibition) [10] -13.9% | activation [11] -4.43% | activation [12] -2.63% | max response [13] -0.197% | Potency [14] | max response [15] 1.41% | max response [19] -6.27% | Potency [16] | max response [17] -0.675%
10.2%: max response [5]
-3.07%: max response [8]

Cc1cc(C)nc(NC(=O)NS(=O)(=O)c2ccccc2C(=O)OC2COC2)n1
-3.21%: max response [5]
inactive: activation [1] 10.1% | outcome [3] | Potency [4] | outcome [18] | Potency [6] | Potency [7] | activity change % (negative = inhibition) [10] 4.53% | activation [12] -0.244% | max response [13] -2.96% | Potency [14] | max response [15] 18% | max response [19] 8.1% | max response [17] -3.04%

CCC(C)n1c(=O)[nH]c(C)c(Br)c1=O (centres undefined)
inactive: Potency [20] | Potency [4] | outcome [18] | Potency [6] | Potency [7] | max response [9] 5.41% | activation [11] -1.24% | activation [12] 4.91% | max response [13] -0.488% | Potency [14] | max response [15] 4.81% | max response [19] -3.11% | Potency [16] | max response [17] -6.26%
-12.2%: max response [8]
0.805%: max response [5]

c1ccc2c(c1)c1cccc3ccc4cccc2c4c31
inactive: outcome [3] | outcome [18] | Potency [7]
